Source: PubChem BioAssay
Active and inactive are the calls of the source. No rule for the calls is given here. Positions of bridges follow the written chain, without caps; N, C: chain ends. Non-standard residues stand in square brackets, D forms with d. Residues, ends and D or L forms follow the SMILES beside them. *: point of attachment. Octanoyl(6-Me) = CCC(C)CCCCC(=O)*; Dab = NCC[CH](N)C(=O)O

test system: Aerobactin synthetase IucA (Klebsiella pneumoniae hvKP1); experiment: Biochemical IucA enzyme inhibition primary screen of the Spectrum library (AID 1346200); details: malachite green pyrophosphate, A620, at 8 µM, active compounds read low;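 also: 100% = wells without compound and 0% = wells lacking enzyme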

| SMILES | activity remaining |
| --- | --- |
| CN(C)C(=O)Nc1ccc(Cl)c(Cl)c1 | 109% (inactive) |
| NC(=O)N1c2ccccc2CC(=O)c2ccccc21 | 123% (inactive) |
| COC(=O)C1=CO[C@@H](O[C@@H]2O[C@H](CO)[C@@H](O)[C@H](O)[C@H]2O)[C@@H]2[C@@H](C)[C@@H](O)C[C@H]12 | 101% (inactive) |
| CS(=O)(=O)c1ccc(C2=C(c3ccccc3)C(=O)OC2)cc1 | 87.7% (inactive) |
| O=C(O)c1ccc(S(=O)(=O)N(Cl)Cl)cc1 | 113% (inactive) |
| O=C(NC1CCCCC1)NC1CCCCC1 | 71.2% (inactive) |
| O=C(O)CN(CC(=O)O)Cc1cc2c(-c3ccccc3C(=O)O)c3cc(CN(CC(=O)O)CC(=O)O)c(=O)cc-3oc2cc1O | 113% (inactive) |
| Nc1nc(/C(=C/CC(=O)O)C(=O)N[C@@H]2C(=O)N3C(C(=O)O)=CCS[C@H]23)cs1 | 117% (inactive) |
| CC(=O)OC1CCC2C3CCc4cc(O)ccc4C3CCC12C (stereo not drawn) | 123% (inactive) |
| CC1(C)C(=O)[C@@H]2C[C@@]3(O)C4=CC(=O)O[C@@H](c5ccoc5)[C@]4(C)CCC3C(C)(C2=O)[C@H]1CC(=O)O (stereo partly drawn) | 98.2% (inactive) |
| CCOC(=O)C(Cc1ccc(O)cc1)NC(C)=O (stereo not drawn) | 98.7% (inactive) |
| O=c1cc(-c2ccc(O)c(O)c2)oc2ccccc12 | 88.4% (inactive) |
| Cc1onc(-c2ccccc2Cl)c1C(=O)N[C@@H]1C(=O)N2[C@@H]1SC(C)(C)[C@@H]2C(=O)O | 96.2% (inactive) |
| C=C1C2CC[C@@]3(C)[C@H](c4ccoc4)OC(=O)C[C@]13O[C@H]1CC(=O)C(C)(C)[C@H](C(O)C(=O)OC)[C@@]21C (stereo partly drawn) | 95.2% (inactive) |
| COc1ccc2c(c1)OC[C@@H](Cc1ccc(OC)c(OC)c1)[C@@H]2O | 121% (inactive) |
| CC(=O)[C@H]1CCC2C3CC=C4C[C@@H](OC(=O)CCC(=O)O)CC[C@]4(C)C3CC[C@@]21C (stereo partly drawn) | 117% (inactive) |
| CC(=O)Oc1c(-c2ccccc2)oc2c(CC=C(C)C)c3c(c(OC(C)=O)c2c1=O)C=CC(C)(C)O3 | 98.4% (inactive) |

| SMILES | activity remaining |
| --- | --- |
| Nc1ccc(S(=O)(=O)Nc2ncccn2)cc1 | 120% (inactive) |
| CC(=O)O[C@H]1CC[C@]2(C)C3CC[C@@]4(C)C(CC5O[C@@]6(CCC(C)CO6)[C@@H](C)C54)C3CC[C@@H]2C1 (stereo partly drawn) | 84.2% (inactive) |
| CCOC(=O)[C@H](CCc1ccccc1)N[C@@H](C)C(=O)N1[C@H](C(=O)O)C[C@@H]2CCC[C@@H]21 | 103% (inactive) |
| CCc1nc(N)nc(N)c1-c1ccc(Cl)cc1 | 108% (inactive) |
| CC(=O)Nc1ccc(OC(=O)c2ccccc2O)cc1 | 101% (inactive) |
| C=CC(N)CCC(=O)O (stereo not drawn) | 119% (inactive) |
| CCC[C@@H]1C[C@@H](C(=O)N[C@H]([C@H]2O[C@H](SC)[C@H](O)[C@@H](O)[C@H]2O)[C@H](C)O)N(C)C1 | 111% (inactive) |
| COc1cc([C@H]2Oc3cc([C@H]4Oc5cc(O)cc(O)c5C(=O)[C@@H]4O)ccc3O[C@@H]2CO)ccc1O | 122% (inactive) |
| COC(=O)C[C@H]1C(C)(C)C(=O)[C@@H]2CC3C4=CC(=O)O[C@@H](c5ccoc5)[C@]4(C)CCC3C1(C)C2=O (stereo partly drawn) | 120% (inactive) |
| CCC(C)CCCCC(=O)NC(CCN)C(=O)NC(C(=O)NC(CCN)C(=O)NC1CCNC(=O)C(C(C)O)NC(=O)C(CCN)NC(=O)C(CCN)NC(=O)C(CC(C)C)NC(=O)C(Cc2ccccc2)NC(=O)C(CCN)NC1=O)C(C)O (stereo not drawn) ({Octanoyl(6-Me)}-[Dab]T[Dab][Dab][Dab]FL[Dab][Dab]T; lactam 4-C; configuration not given here) | 121% (inactive) |
| C#C[C@]1(O)CCC2C3CCc4cc(OC)ccc4C3CC[C@@]21C (stereo partly drawn) | 116% (inactive) |
| CC(=O)OCC[C@H](C)CCC=C(C)C | 104% (inactive) |
| Nc1nc2c(c(=O)[nH]1)N(C=O)C(CNc1ccc(C(=O)N[C@@H](CCC(=O)O)C(=O)O)cc1)CN2 (stereo partly drawn) | 104% (inactive) |
| COc1ccc(C[C@H](N)C(=O)N[C@@H]2[C@@H](CO)OC(n3cnc4c(N(C)C)ncnc43)[C@@H]2O)cc1 (stereo partly drawn) | 87.5% (inactive) |
| O=C1OC2(c3ccc(O)cc3Oc3cc(O)ccc32)c2ccccc21 | 111% (inactive) |
| C[C@]12C=CC(=O)C=C1CCC1C2[C@@H](O)C[C@@]2(C)C1CC[C@]2(O)C(=O)COC(=O)CCC(=O)O (stereo partly drawn) | 111% (inactive) |
